# From the supplement of paper PMC10849652
# About 8,800 targets were measured; listed, in parts, are those with a hit and a random draw of the rest. About 0.5% of all pairs of compound and target were hits. Values without a mark were called inactive.
# Experiments:
# Test in all cases: log2 fold change, soluble protein after heating vs DMSO (PISA); higher = thermal stabilisation; K562 lysate, 10 uM; active = over 0.2 and 3.5 SD of the protein, either way, in both replicates (recomputed)
# [1] = compound: CS(=O)(=O)CCNCc1ccc(-c2ccc3ncnc(Nc4ccc(OCc5cccc(F)c5)c(Cl)c4)c3c2)o1 [lapatinib]
# Summary of the method: (§1)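 Values give the log-two fold change in thermal stability against solvent controls, from duplicates. Crude K562 extract at 1 mg/mL protein, made by dounce homogenisation in PBS pH 7.4 with 1 mM MgCl2, was treated with 10 μM compound for 30 min. After 3 min heating across 48°C-58°C, aliquots were pooled, adjusted to 0.5% NP-40 at 4°C and centrifuged at 21,000xg for 90 min. The supernatant was measured by TMTpro 16plex LC-MS/MS with channel sums equalised.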
# [2] = compound: CS(=O)(=O)N1CCN(Cc2cc3nc(-c4cccc5[nH]ncc45)nc(N4CCOCC4)c3s2)CC1 [pictilisib]
# Summary of the method: as §1
# [3] = compound: C[C@@H](Oc1cc(-c2cnn(C3CCNCC3)c2)cnc1N)c1c(Cl)ccc(F)c1Cl [crizotinib]
# Summary of the method: as §1
# [4] = compound: C[C@H](C1=CC=C(C=C1)C(=O)NC2=C3C=CNC3=NC=C2)N
# Summary of the method: as §1
# [5] = compound: C[C@H](Nc1ncnc2nc[nH]c12)c1cc2cccc(Cl)c2c(=O)n1-c1ccccc1 [duvelisib]
# Summary of the method: as §1
# [6] = compound: Cc1cc(Nc2cc(CN3CCOCC3)c3nc(C)c(Cc4ccc(Cl)cc4F)n3n2)n[nH]1 [gandotinib]
# Summary of the method: as §1
# [7] = compound: Cc1cc(Nc2cc(N3CCN(C)CC3)nc(Sc3ccc(NC(=O)C4CC4)cc3)n2)n[nH]1 [tozasertib]
# Summary of the method: as §1
# [8] = compound: Cc1ccc(-n2nc(C(C)(C)C)cc2NC(=O)Nc2ccc(OCCN3CCOCC3)c3ccccc23)cc1 [doramapimod]
# Summary of the method: as §1
# [9] = compound: Cc1ccc(NC(=O)c2ccc(CN3CC[C@H](N(C)C)C3)c(C(F)(F)F)c2)cc1Nc1nccc(-c2cncnc2)n1 [bafetinib]
# Summary of the method: as §1
# [10] = compound: Cc1cccc(CC(=O)N2CCc3c2ccc(-c2cn(C)c4ncnc(N)c24)c3F)n1
# Summary of the method: as §1
# UniProt O43808, sequence (O43808 whole entry, looked up): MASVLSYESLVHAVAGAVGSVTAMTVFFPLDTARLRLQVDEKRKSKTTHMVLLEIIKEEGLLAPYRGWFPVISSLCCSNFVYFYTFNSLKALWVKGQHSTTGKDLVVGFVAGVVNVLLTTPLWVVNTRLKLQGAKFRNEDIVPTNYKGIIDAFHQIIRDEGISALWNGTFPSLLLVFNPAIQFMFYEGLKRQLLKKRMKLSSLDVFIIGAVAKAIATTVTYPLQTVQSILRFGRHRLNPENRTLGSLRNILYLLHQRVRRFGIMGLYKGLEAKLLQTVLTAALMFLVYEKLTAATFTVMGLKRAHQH
# UniProt Q9H2V7, sequence (Q9H2V7 whole entry, looked up): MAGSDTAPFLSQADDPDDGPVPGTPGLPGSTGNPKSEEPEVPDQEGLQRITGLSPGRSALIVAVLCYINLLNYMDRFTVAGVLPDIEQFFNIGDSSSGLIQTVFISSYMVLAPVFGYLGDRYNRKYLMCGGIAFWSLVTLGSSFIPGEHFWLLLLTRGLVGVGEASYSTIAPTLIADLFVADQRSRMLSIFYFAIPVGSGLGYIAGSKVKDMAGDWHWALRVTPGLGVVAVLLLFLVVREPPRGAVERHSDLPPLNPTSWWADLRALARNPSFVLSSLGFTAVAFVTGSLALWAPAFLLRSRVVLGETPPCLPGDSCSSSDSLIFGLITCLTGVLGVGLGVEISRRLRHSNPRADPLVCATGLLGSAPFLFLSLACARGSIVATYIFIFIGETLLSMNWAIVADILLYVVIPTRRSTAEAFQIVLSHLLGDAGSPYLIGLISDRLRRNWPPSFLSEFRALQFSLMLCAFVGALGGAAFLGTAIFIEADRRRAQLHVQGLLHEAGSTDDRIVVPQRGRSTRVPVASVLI
# UniProt Q96DW6, sequence (Q96DW6 whole entry, looked up): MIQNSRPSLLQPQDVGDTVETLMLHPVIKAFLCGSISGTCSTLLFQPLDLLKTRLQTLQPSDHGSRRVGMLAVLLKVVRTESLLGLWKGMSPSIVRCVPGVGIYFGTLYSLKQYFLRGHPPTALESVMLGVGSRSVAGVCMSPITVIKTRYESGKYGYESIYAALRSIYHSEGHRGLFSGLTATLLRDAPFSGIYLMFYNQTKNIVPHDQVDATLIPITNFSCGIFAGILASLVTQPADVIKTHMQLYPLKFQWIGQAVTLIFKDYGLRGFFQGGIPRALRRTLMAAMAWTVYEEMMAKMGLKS
# UniProt Q01130, sequence (Q01130 whole entry, looked up): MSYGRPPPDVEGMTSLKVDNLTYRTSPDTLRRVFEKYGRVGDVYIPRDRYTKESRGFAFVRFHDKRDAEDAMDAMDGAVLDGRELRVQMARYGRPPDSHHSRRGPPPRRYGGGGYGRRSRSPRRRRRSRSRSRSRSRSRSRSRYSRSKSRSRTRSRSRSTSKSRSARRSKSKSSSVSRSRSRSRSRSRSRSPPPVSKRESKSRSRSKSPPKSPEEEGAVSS
# UniProt P08047, sequence (P08047 whole entry, looked up): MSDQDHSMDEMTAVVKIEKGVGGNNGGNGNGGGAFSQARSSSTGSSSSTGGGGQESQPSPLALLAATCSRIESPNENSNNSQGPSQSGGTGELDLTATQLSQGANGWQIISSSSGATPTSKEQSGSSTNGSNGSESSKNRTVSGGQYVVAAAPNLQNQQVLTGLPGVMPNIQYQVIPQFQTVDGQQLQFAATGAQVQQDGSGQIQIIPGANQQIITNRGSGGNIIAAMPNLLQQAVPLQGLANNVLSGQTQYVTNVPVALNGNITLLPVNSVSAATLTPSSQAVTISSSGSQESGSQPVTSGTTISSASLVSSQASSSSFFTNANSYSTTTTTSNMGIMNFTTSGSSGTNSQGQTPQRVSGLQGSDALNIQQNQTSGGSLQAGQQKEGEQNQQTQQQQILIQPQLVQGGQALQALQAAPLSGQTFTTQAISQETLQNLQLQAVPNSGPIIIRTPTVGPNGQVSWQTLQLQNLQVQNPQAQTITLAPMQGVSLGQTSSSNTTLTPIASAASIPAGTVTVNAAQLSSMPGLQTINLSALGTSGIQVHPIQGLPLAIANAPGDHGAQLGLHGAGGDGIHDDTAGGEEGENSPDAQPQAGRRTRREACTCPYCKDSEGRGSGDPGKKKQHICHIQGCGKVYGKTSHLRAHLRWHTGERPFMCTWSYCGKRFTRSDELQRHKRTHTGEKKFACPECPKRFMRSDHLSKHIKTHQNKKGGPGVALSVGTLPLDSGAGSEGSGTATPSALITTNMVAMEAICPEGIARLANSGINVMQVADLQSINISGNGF
# UniProt P35711, sequence (P35711 whole entry, looked up): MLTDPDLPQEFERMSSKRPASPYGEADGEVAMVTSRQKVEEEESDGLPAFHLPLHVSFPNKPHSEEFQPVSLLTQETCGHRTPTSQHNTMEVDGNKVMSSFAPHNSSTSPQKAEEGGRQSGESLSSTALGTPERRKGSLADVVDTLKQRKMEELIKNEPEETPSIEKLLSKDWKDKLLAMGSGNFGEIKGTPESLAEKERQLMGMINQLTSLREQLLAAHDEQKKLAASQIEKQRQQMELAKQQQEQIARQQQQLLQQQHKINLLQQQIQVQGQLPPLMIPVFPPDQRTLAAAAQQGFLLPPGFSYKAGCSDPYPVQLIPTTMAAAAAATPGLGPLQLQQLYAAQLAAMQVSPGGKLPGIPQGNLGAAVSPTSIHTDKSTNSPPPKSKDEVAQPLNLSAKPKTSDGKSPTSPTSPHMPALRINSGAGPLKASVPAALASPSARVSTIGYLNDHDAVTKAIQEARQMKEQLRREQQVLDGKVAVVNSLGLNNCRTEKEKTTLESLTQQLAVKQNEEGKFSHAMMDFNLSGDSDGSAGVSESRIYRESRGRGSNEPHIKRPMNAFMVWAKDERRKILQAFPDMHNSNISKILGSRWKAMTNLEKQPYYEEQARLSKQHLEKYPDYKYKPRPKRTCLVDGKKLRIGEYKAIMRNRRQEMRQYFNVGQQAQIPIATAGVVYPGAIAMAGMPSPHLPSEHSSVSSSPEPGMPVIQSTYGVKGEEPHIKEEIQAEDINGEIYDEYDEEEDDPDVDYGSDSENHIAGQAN
# UniProt Q13188, sequence (Q13188 whole entry, looked up): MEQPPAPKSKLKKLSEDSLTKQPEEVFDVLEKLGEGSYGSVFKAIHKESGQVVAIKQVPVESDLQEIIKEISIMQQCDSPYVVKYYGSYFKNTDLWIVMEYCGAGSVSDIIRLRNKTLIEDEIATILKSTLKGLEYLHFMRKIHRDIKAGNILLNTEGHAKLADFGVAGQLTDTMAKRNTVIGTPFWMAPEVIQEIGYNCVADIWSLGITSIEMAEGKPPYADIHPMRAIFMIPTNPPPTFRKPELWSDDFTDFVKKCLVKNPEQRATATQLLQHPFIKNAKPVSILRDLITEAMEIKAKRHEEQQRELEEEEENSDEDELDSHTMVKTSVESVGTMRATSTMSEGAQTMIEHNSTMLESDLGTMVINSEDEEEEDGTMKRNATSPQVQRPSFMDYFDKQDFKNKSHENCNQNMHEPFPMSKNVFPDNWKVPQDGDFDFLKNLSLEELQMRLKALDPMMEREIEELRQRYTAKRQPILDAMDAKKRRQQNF
# UniProt Q96SB8, sequence (Q96SB8 whole entry, looked up): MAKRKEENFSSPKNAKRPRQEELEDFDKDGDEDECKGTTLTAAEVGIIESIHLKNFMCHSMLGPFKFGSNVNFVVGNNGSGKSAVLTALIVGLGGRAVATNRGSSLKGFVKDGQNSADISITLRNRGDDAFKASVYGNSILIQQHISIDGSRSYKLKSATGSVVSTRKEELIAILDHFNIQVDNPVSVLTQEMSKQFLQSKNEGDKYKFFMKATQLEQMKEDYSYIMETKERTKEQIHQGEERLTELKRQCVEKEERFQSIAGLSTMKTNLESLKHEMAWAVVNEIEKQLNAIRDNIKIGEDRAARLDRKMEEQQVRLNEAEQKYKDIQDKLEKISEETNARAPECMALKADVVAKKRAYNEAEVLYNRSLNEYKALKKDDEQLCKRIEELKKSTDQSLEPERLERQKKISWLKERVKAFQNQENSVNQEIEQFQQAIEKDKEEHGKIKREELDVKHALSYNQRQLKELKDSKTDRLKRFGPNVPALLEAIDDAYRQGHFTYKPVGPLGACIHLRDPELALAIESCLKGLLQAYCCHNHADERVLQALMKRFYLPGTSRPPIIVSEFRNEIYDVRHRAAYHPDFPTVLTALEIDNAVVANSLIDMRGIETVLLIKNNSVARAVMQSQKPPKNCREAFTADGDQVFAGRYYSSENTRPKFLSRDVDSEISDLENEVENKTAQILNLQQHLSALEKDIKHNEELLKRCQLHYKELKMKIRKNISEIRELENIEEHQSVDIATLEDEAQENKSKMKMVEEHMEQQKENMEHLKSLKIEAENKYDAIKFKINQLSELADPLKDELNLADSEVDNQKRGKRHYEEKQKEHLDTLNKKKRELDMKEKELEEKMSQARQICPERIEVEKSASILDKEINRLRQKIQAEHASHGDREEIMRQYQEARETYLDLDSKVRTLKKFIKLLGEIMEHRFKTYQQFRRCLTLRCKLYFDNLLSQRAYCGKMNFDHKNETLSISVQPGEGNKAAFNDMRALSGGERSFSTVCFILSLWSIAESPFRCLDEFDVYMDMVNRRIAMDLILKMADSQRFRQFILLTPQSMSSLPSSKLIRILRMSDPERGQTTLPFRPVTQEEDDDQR
# UniProt Q15527, sequence (Q15527 whole entry, looked up): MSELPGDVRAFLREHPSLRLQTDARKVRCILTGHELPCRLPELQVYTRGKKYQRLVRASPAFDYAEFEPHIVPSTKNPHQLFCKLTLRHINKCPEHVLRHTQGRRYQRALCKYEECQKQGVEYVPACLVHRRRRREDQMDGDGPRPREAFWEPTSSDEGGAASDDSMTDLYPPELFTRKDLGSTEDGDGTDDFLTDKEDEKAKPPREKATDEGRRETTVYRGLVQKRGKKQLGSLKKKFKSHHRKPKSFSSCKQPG
# UniProt P62316, sequence (P62316 whole entry, looked up): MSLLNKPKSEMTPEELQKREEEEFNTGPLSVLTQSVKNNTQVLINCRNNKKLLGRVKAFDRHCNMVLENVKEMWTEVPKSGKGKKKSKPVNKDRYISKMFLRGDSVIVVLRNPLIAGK
Target,log2 fold change [1],log2 fold change [2],log2 fold change [3],log2 fold change [4],log2 fold change [5],log2 fold change [6],log2 fold change [7],log2 fold change [8],log2 fold change [9],log2 fold change [10]
SOAT1 (UniProt P35610),0.027,-0.004,-0.022,-0.079,-0.016,0.005,0.009,0.157,0.029,0.141
SLC30A9 (UniProt Q6PML9),-0.007,-0.054,-0.043,-0.423,0.048,0.008,-0.003,0.036,-0.161,0.312 (active)
SPNS1 (UniProt Q9H2V7),0.025,-0.038,-0.004,-0.042,0.04,0.032,-0.073,0.014,-0.054,0.052
SRM (UniProt P19623),-0.015,-0.013,-0.048,-0.032,0.716 (active),-0.036,0.01,-0.017,-0.009,-0.033
SP1 (UniProt P08047),0.077,0.009,0.022,-0.024,-0.063,0.056,-0.049,0.095,-0.027,0.031
SMG5 (UniProt Q9UPR3),-0.038,0.057,-0.007,0.01,-0.006,-0.003,0.019,-0.131,-0.035,-0.007
SLC25A38 (UniProt Q96DW6),-0.093,-0.026,-0.044,-0.072,0.173,-0.055,0.391 (active),-0.024,-0.025,0.112
SLC27A4 (UniProt Q6P1M0),-0.052,-0.005,-0.049,-0.04,0.037,0.095,-0.045,0.149,-0.057,0.052
SLC12A6 (UniProt Q9UHW9),0.037,-0.046,-0.025,0.008,0.015,-0.028,-0.002,0.027,-0.011,0.034
SYPL1 (UniProt Q16563),0.015,-0.025,-0.001,-0.376 (active),0.004,0.16,-0.028,-0.009,-0.034,0.163
SPIRE1 (UniProt Q08AE8),-0.019,0.012,-0.072,-0.281 (active),-0.021,0.128,-0.023,0.151,-0.031,0.134
SND1 (UniProt Q7KZF4),-0.008,-0.012,-0.034,0.077,0.008,-0.108,0,0.034,-0.028,-0.009
SFR1 isoform 2 (UniProt Q86XK3),0.001,0.053,0.006,0.09,0.043,0.169,-0.002,0.068,-0.097,0.261 (active)
SRSF2 (UniProt Q01130),0.015,-0.005,0.006,-0.299 (active),0.061,0.079,0.026,0.05,-0.016,0.109
SOX5 (UniProt P35711),0.137,-0.019,0.006,0.007,-0.073,0.06,-0.017,0.026,-0.235,0.007
SMAD9 (UniProt O15198),-0.056,-0.036,-0.027,-0.047,0.091,0.077,0.091,0.024,0.014,-0.019
SPG11 (UniProt Q96JI7),-0.163,-0.021,-0.102,-0.049,0.048,0,0.047,0.024,0.138,-0.009
SURF2 (UniProt Q15527),-0.005,-0.049,-0.031,-0.008,0.014,0.092,-0.061,-0.018,-0.055,0.111
SMAD2 (UniProt Q15796),-0.006,-0.042,-0.055,-0.073,-0.066,-0.006,-0.027,-0.025,-0.005,0.06
SSB (UniProt E7ERC4),-0.151,-0.15,-0.103,1.41 (active),0.141,-0.263,-0.028,0.032,-0.271,-0.121
SKA2 (UniProt Q8WVK7),0.005,-0.004,0.027,0.048,-0.004,-0.029,0.048,-0.09,-0.017,0.009
STK25 (UniProt O00506),-0.058,-0.041,0.008,-0.036,-0.055,0.18,0.033,-0.081,0.001,0.005
SNRPD2 (UniProt P62316),0.017,-0.01,0.016,-0.055,0.018,0.057,-0.014,-0.009,0.078,0.052
"SNX6, A0A0A0MRI2",-0.008,0.018,-0.062,0.2,0.003,-0.134,0.022,-0.012,-0.04,-0.088
SFN (UniProt P31947),0.018,0.117,0.055,0.347 (active),-0.029,-0.043,0.006,0.019,0.047,-0.117
SYNRG (UniProt Q9UMZ2),0.022,-0.016,0.016,0.043,-0.041,-0.037,0.024,-0.023,-0.032,-0.044
SLC25A17 (UniProt O43808),-0.033,0.015,-0.052,-0.303 (active),0.029,0.072,-0.069,0.007,-0.066,0.085
STK3 isoform 2 (UniProt Q13188),-0.045,0.02,0.299,-0.029,-0.058,0.468 (active),0.224,-0.035,0.001,0.122
SMC6 (UniProt Q96SB8),-0.051,-0.06,-0.026,-0.039,0.034,-0.002,0.004,-0.011,0.007,0.029
